From PubChem BioAssay (NCATS)
Inconclusive results are not listed. The source made the active and inactive calls. Calls follow the shape of the dose curve; as a rule, active = well fitted inhibition curve with a large enough effect; inconclusive = small, poorly fitted or top-dose-only effect; inactive = flat fitted curve, though single readings scatter.

Biological target: Aldehyde dehydrogenase, mitochondrial (Homo sapiens) (UniProt P05091)
Test: qHTS for Inhibitors of the Aldehyde Dehydrogenase Family (ALDH2) Primary screen (AID 2061308); also: nearly all actives have a fitted effect of over 55% in size;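 as to activity change, negative = inhibition: plate controls were vehicle for no effect and reference inhibitor for full effect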
Conditions: ALDH2 enzyme inhibition qHTS, 1536-well; series mostly up to 56 µM; activity change, negative = inhibition: at the top concentration
Potency is read from the fitted curve at half-maximal effect.

| SMILES | activity change, negative = inhibition | Potency |
| --- | --- | --- |
| COc1ccc2[nH]c(S(=O)Cc3ncc(C)c(OC)c3C)nc2c1 (stereo unspecified) | -3.77% (inactive) |  |
| COc1ncc(Nc2ncc([C@H](C)N3CCN(S(C)(=O)=O)CC3)cc2-c2nc(C)nc(N)n2)cc1F | -0.926% (inactive) |  |
| Cc1cnc(Nc2ccc(F)cc2Cl)nc1-c1c[nH]c(C(=O)NC(CO)c2cccc(Cl)c2)c1 (stereo unspecified) | -2.97% (inactive) |  |
| CC(/C=C/C(=O)NO)=C\[C@@H](C)C(=O)c1ccc(N(C)C)cc1 | 6.53% (inactive) |  |
| C=CC(=O)Nc1cccc(Nc2nc(Nc3ccc(N4CCN(C(C)=O)CC4)cc3OC)ncc2C(F)(F)F)c1 | -2.4% (inactive) |  |
| O=C1Cc2cc(S(=O)(=O)N3CCN(c4ccc(O)cc4)CC3)ccc2N1 | -19.2% (inactive) |  |
| O=C(c1ccc(/C=C/c2n[nH]c3ccccc23)cc1)N1CCNCC1 | 6.84% (inactive) |  |
| [2H]C([2H])(Nc1nc(-c2ccccc2C([2H])(C([2H])([2H])[2H])C([2H])([2H])[2H])ncc1C)c1ccc(-n2ccnn2)cc1 | 105% (inactive) |  |
| CC(=O)N1CCN(c2ccc(N)cc2)CC1 | -25.5% (inactive) |  |
| Cc1c[nH]c2ncnc(N3CCC(CN)(C(=O)Nc4cccc(OC(=O)N(C)C)c4)CC3)c12 | 6.98% (inactive) |  |
| CC(C)NC(=O)COc1cccc(-c2nc(Nc3ccc4[nH]ncc4c3)c3ccccc3n2)c1 | -0.177% (inactive) |  |
| C#Cc1cccc(Nc2ncnc3cc(OCCOC)c(OCCOC)cc23)c1 | 8.64% (inactive) |  |
| COc1ccc(Cl)c(Nc2nc3ccccc3nc2NS(=O)(=O)c2cccc(NC(=O)C(C)(C)N)c2)c1 | -0.0713% (inactive) |  |
| CCn1c(=O)c(-c2ccc(Cl)cc2Cl)cc2cnc(Nc3ccc(N4CCNCC4)c(F)c3)nc21 | 10.2% (inactive) |  |
| CCN1CCN(Cc2ccc(NC(=O)Nc3ccc(Oc4cc(NC)ncn4)cc3)cc2C(F)(F)F)CC1 | 7.08% (inactive) |  |
| Cc1ccnc(NC(=S)N2CCN(c3cc(Cl)cc(Cl)c3)CC2)c1 |  | 2.24 µM (active) |
| C[C@@H]1COC(Nc2ccc3ncnc(Nc4ccc(OCc5nccs5)c(Cl)c4)c3c2)=N1 | -3.72% (inactive) |  |
| Cc1cccc(-c2[nH]ncc2-c2ccc(F)c(-c3cnn(CCO)c3)c2)n1 | -1.64% (inactive) |  |
| Cc1c(NC(=O)OCC2COCCN2)cn2ncnc(Nc3ccc4c(cnn4Cc4cccc(F)c4)c3)c12 (stereo unspecified) | -0.168% (inactive) |  |
| Cn1cc(-c2cnn3c(N)c(Br)c(C4CCCNC4)nc23)cn1 (stereo unspecified) | 9.67% (inactive) |  |
| Nc1ccccc1S(=O)(=O)Nc1cccc2cccnc12 | -8.8% (inactive) |  |
